Holding throughout (assay): log2 ratio of Biotin-Ahx-Ub-VS probe labelling (fragment/DMSO); higher = less target engagement (more negative = stronger competition), active = hit call of the paper (q ≤ 0.05, log2 ratio ≤ -1)
Holding throughout (settings): compound concentration: 200 uM; treatment time: 3 h

The target in one assay is T1, USP19 (UniProt O94966).
T1 sequence (whole entry): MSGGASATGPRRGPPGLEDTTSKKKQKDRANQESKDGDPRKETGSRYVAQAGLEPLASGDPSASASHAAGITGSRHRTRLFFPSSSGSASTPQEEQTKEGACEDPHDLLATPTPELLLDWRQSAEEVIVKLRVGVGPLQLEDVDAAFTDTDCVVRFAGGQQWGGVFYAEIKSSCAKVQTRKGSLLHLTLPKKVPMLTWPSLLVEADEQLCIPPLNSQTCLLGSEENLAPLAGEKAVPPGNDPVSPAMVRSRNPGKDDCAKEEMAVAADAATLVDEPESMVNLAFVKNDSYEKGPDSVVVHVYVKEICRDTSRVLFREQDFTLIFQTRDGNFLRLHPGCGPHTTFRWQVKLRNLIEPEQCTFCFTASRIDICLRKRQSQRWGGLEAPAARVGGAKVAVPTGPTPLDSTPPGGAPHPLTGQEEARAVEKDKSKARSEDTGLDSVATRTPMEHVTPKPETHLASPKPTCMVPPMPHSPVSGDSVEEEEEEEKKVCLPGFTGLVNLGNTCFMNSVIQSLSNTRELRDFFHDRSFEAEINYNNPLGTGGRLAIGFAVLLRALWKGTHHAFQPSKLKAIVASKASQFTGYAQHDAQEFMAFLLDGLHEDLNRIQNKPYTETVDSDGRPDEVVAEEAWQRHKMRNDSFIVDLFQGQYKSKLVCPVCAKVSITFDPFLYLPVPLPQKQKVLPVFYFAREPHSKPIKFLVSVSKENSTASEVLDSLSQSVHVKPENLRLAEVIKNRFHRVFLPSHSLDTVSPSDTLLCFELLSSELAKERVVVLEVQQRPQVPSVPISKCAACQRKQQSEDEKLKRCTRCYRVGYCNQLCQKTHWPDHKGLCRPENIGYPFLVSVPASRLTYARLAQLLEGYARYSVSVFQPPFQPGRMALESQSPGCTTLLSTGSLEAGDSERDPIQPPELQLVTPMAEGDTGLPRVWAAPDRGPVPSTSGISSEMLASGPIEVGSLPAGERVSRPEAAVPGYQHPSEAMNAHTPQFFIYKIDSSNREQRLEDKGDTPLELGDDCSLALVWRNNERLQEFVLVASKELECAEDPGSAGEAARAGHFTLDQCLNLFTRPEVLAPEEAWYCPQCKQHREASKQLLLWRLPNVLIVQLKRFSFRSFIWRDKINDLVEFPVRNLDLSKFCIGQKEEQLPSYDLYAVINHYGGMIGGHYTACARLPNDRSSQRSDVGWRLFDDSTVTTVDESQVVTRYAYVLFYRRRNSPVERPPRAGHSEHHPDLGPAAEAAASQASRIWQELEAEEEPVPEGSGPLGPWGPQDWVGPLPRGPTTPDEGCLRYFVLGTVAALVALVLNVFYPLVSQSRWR
In outline: (§1)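 Average log2 ratios of fragment over vehicle were obtained by unpaired t-test from global-median-normalised Spectronaut label-free quantities. Proteins with ≥2 unique peptides were included. HEK293T lysate (495 µg per sample) was treated in triplicate with fragment at 200 µM or vehicle for 3 h, then with Biotin-Ahx-Ub-VS at 0.5 µM final for 1 h, and labelled DUBs were NeutrAvidin-enriched and run by diaPASEF LC-MS/MS.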

Another assay addresses T2, USP22 (UniProt Q9UPT9).
T2 sequence (whole entry): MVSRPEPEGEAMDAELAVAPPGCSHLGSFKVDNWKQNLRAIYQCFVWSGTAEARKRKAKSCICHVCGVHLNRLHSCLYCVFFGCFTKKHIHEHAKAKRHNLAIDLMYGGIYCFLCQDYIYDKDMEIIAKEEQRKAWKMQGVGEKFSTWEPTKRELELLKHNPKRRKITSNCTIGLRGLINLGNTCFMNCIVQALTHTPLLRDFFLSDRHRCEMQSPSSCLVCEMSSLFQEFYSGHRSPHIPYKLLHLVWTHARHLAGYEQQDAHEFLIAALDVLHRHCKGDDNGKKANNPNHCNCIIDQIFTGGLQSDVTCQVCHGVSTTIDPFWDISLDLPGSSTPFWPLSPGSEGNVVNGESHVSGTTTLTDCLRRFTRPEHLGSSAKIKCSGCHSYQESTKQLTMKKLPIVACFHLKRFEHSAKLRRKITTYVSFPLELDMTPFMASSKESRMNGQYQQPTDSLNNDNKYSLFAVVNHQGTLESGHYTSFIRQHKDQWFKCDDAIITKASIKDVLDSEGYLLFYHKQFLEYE
An outline of the steps: as §1

A further assay concerns the target USP24 (UniProt Q9UPU5). In outline: as §1
The target in a further assay is T3, USP25 (UniProt Q9UHP3).
T3 sequence (whole entry): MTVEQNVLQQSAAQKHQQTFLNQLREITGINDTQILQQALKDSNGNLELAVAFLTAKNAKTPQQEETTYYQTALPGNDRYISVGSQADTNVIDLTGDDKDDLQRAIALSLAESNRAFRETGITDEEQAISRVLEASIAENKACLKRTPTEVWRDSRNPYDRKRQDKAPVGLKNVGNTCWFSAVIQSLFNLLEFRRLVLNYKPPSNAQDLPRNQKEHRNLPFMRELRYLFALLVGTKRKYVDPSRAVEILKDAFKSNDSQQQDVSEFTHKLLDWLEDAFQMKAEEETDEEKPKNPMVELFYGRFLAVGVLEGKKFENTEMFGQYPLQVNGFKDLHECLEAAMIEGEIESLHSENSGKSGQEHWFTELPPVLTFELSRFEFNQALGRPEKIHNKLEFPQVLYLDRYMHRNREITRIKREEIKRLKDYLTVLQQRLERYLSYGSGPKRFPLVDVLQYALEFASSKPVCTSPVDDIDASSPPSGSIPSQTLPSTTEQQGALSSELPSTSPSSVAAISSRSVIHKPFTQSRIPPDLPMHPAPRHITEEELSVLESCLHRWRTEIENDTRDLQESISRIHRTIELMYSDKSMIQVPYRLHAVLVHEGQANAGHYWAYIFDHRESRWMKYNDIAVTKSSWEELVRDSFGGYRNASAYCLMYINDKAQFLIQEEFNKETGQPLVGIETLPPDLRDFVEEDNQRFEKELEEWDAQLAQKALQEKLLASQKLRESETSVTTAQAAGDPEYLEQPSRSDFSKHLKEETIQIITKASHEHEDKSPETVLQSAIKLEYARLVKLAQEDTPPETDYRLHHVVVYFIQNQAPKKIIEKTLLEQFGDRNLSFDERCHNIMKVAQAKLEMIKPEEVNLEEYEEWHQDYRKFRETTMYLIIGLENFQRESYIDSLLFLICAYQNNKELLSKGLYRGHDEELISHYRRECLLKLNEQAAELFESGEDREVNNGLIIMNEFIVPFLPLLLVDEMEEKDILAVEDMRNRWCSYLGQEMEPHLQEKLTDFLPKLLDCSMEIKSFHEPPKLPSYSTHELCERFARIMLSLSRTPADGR
An outline of the steps:
as §1

For another assay, the target named is T4, USP28 (UniProt Q96RU2).
T4 sequence (whole entry): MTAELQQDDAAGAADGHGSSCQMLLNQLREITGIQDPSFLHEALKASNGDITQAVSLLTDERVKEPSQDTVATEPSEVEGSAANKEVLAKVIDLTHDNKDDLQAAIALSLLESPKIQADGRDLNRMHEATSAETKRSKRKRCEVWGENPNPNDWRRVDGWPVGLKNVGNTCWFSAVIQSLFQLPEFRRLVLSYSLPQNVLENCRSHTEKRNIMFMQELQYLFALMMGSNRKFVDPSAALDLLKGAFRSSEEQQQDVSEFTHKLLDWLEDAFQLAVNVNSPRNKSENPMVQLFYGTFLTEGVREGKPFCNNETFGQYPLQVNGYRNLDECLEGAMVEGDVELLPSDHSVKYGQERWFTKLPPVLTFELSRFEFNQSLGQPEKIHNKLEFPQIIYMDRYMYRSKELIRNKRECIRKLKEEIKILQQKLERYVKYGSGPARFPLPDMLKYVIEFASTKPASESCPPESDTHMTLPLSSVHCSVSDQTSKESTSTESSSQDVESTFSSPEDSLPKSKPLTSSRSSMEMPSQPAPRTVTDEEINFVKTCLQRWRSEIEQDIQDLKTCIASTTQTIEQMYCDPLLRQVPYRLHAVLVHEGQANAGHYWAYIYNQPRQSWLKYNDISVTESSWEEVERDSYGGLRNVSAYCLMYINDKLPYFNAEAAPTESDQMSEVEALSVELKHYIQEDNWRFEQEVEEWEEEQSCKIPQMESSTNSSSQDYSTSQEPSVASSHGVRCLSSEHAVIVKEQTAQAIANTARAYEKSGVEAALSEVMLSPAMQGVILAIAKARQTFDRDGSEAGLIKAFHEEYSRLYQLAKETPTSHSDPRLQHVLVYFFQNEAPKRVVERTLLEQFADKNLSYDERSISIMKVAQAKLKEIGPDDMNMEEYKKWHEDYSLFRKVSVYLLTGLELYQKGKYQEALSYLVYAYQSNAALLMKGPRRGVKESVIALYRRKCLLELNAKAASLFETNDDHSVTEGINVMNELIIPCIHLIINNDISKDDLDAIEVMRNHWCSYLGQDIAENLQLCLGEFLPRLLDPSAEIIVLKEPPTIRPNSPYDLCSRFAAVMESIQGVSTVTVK
An outline of the steps: as §1

The record followed here is the supplement of paper PMC11732987, “Enantioselective OTUD7B fragment discovery through chemoproteomics screening and high-throughput optimisation” (Communications Chemistry, 2025).

A number with no mark means an inactive call.

Sequence of USP24 (Q9UPU5 whole entry): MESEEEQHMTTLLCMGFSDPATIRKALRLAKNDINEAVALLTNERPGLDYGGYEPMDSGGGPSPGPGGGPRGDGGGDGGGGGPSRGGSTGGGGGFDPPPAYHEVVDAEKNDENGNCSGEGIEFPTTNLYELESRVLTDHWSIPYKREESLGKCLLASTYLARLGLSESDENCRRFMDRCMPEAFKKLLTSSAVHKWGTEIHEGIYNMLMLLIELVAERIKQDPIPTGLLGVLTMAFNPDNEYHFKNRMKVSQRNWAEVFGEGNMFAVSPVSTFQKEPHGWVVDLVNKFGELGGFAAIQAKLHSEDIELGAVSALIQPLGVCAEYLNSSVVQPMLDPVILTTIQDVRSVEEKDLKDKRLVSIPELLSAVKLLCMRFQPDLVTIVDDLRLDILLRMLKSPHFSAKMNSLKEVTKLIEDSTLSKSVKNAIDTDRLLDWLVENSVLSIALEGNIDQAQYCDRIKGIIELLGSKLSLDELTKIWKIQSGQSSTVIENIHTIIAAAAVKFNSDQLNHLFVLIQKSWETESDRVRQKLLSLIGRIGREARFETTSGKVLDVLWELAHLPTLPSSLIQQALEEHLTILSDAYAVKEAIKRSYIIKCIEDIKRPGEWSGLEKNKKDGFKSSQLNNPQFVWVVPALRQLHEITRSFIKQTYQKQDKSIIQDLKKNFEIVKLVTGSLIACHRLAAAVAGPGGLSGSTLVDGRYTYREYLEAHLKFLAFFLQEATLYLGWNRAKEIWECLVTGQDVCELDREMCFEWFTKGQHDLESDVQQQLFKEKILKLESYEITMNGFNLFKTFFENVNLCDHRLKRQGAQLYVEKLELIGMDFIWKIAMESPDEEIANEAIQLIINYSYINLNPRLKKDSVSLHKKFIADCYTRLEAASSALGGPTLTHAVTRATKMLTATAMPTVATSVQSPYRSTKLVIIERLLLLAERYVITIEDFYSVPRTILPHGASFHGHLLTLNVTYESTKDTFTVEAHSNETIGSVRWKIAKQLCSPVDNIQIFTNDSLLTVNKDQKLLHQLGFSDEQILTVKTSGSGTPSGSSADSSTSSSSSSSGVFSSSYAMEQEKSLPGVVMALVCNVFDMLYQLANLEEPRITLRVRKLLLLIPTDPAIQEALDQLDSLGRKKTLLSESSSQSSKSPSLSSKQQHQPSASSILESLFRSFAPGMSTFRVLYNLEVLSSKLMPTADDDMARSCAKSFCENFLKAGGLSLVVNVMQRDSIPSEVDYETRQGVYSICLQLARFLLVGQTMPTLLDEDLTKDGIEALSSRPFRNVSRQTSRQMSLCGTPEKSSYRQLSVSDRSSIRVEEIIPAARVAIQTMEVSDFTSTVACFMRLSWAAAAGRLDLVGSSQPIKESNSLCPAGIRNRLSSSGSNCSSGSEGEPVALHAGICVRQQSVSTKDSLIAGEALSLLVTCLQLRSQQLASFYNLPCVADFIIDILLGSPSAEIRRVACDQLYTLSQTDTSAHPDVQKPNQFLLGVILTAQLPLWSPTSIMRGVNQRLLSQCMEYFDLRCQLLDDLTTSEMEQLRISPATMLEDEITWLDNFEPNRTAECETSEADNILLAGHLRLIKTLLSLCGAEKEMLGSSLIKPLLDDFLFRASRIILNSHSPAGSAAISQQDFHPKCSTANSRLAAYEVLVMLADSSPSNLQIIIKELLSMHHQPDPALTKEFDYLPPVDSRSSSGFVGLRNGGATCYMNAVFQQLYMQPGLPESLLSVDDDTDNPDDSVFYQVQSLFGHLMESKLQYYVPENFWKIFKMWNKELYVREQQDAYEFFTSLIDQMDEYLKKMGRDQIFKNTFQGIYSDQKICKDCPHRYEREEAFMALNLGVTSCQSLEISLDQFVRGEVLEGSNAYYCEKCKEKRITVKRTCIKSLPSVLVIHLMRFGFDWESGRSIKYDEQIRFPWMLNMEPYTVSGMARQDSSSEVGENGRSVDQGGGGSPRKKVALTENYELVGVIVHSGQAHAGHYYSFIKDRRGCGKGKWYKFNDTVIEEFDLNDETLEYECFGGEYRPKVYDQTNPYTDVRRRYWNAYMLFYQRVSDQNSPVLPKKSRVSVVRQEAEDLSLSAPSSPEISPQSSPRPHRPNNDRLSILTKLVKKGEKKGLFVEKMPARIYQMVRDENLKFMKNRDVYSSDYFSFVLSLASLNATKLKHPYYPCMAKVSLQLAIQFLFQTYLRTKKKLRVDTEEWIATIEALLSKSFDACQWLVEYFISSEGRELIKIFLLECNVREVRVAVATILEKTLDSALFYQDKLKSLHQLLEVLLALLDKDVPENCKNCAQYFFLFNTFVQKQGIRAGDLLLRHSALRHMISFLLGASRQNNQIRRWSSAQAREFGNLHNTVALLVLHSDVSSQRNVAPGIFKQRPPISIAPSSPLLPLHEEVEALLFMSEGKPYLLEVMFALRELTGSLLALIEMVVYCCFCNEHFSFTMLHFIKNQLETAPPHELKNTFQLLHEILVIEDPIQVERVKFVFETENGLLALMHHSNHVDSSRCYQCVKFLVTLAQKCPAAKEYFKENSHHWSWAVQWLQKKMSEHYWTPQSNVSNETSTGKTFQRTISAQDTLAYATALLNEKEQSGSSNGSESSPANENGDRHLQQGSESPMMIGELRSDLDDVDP

For the compound `Cc1n[nH]c2c1CN(C(=O)CCl)CC2`, the “log2 ratio of Biotin-Ahx-Ub-VS probe labelling” value in the assay with USP19 was -1.23 (active); in the assay with USP22, -0.846; with USP24, -1.26 (active); with USP25, -0.783; with USP28, -1.29 (active).
